Inconclusive results are not listed. Activity calls are given as the source filed them. The limit is not given here; nearly all actives have AC50 up to about 23 µM.
Assay: growth inhibition of DIPG glioma cells, dose response, cell-based, SU-DIPG-XIII, MIPE5.0, CellTiter-Glo, qHTS (AID 1347064);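 as to AC50: cells exposed to compound for 48 hours before the viability read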
Conditions: SU-DIPG-XIII viability, CellTiter-Glo ATP luminescence

| Compound | AC50 | outcome |
| --- | --- | --- |
| COCCCc1sc(-c2ccccc2)nc1C(=O)Nc1ccccc1-c1nc2cc(CN3CCCC3)cnc2s1 | 9.1 µM (active) | – |
| Cc1ccc(-n2c(C)cc(-c3nnc4n3CCCCC4)c2C)cc1 | 14.8 µM (active) | – |
| N#Cc1ccc(-c2c(-c3ncn[nH]3)sc(N3CCOCC3)c2C#N)c(F)c1 | 5.9 µM (active) | – |
| O=C(NC[C@H](O)CN1CCc2ccccc2C1)c1ccnc(NC2CCC2)c1 | – | inactive |
| C=CC(=O)Nc1cccc(Sc2nc(Nc3ccc(N4CCN(C)CC4)cc3)ncc2Cl)c1 | 2.09 µM (active) | – |
| CCS(=O)(=O)Nc1ccc(Oc2ccc(F)cc2F)c(-c2cn(C)c(=O)c3[nH]ccc23)c1 | 0.105 µM (active) | – |
| CN(C)c1cc(NC(=O)CNC(C)(C)C)c(O)c2c1C[C@H]1C[C@H]3[C@H](N(C)C)C(=O)C(C(N)=O)=C(O)[C@]3(O)C(=O)C1=C2O | – | inactive |
| Cc1cc(O)c(-c2ccc([C@@H](C)CN(C)C)cc2)c2c1[nH]c(=O)c1sccc12 | 0.417 µM (active) | – |
| Nc1nccc2c1ncn2[C@@H]1C=C(CO)[C@@H](O)[C@H]1O | – | inactive |
| CONC(=O)Nc1ccc(-c2sc3c(c2CN(C)C)c(=O)n(-c2ccc(OC)nn2)c(=O)n3Cc2c(F)cccc2F)cc1 | – | inactive |
| Cc1c(C(=O)Nc2ccc(Oc3ccnc4[nH]cc(-c5ccccc5)c34)c(F)c2)c(=O)n(-c2ccc(F)cc2)n1C | 16.6 µM (active) | – |
| NC(=S)N/N=C/c1ncccc1N | 11.8 µM (active) | – |
| Cc1cc(C(=O)Nc2cc(Oc3ccc4nc(NC(=O)C5CC5)cn4n3)ccc2C)n(C)n1 | 10.5 µM (active) | – |
| CCNCCc1ccc(CN(CC)c2cc(OC)ccc2[C@@H]2CCc3cc(O)ccc3C2)cc1 | 7.42 µM (active) | – |
| CC1(C(=O)O)CCC2(C)CCC3(C)C(=CC(=O)C4C5(C)CCC(OC6OC(C(=O)O)C(O)C(O)C6OC6OC(C(=O)O)C(O)C(O)C6O)C(C)(C)C5CCC43C)C2C1 (stereo not given) | – | inactive |
| COC1(c2sc3c(N4CCOCC4)nc(-c4cnc(N)nc4)nc3c2C)COC1 | 0.661 µM (active) | – |
| C=Cc1cc(O)cc2nc(-c3ccc(O)c(F)c3)oc12 | – | inactive |
| O=C1OC(COc2ccccc2[N+](=O)[O-])CC1Cc1ccccc1 (stereo not given) | – | inactive |
| CN(C)N(C)C(=O)[C@@]1(Cc2ccccc2)CCCN(C(=O)[C@@H](Cc2c[nH]c3ccccc23)NC(=O)C(C)(C)N)C1 | – | inactive |
| CC(C)n1c(=O)cc(N[C@@H](C)c2ccccc2)[nH]c1=O | 9.34 µM (active) | – |

| Compound | AC50 | outcome |
| --- | --- | --- |
| C[C@@H](C(=O)Nc1ccc(Cl)cc1)C1CCC(c2ccnc3ccc(F)cc23)CC1 (stereo not given in full) | – | inactive |
| NC(=O)c1cccc(-c2cc(Nc3ccc(OC(F)(F)F)cc3)ncn2)c1 | 20.9 µM (active) | – |
| CC1(C)CCC2(CC1)N[C@@H](C(=O)N[C@@H]1CC[C@@H](C(N)=O)OC1)[C@H](c1ccnc(Cl)c1F)[C@]21C(=O)Nc2cc(Cl)ccc21 | 16 µM (active) | – |
| CCS(=O)(=O)N1CCN(c2ccc(Nc3ncc(C(N)=O)c(NC4CC4)n3)cc2)CC1 | 16.6 µM (active) | – |
| Cc1c(NC(=O)c2cc(C(N)=O)nc3cc(F)ccc23)c(C(F)(F)F)nn1Cc1ccc(C(C)(C)C)cc1 | 26.3 µM (active) | – |
| Cc1ccc(S(=O)(=O)Nc2cc(C(F)(F)F)ccc2C(=O)Nc2nc(-c3ccccc3)cs2)cc1 | 4.17 µM (active) | – |
| O=C(Cc1cccc(OC(F)(F)F)c1)Nc1ccc(CCCCc2nnc(NC(=O)Cc3ccccn3)s2)nn1 | 13.2 µM (active) | – |
| c1ccc(CNCc2ccc(CN3CCCNCCNCCCNCC3)cc2)nc1 | – | inactive |
| CCN1C(=O)CNc2ncc(-c3ccc(-c4ncn[nH]4)nc3C)nc21 | 4.17 µM (active) | – |
| Cc1ccc(NC(=O)[C@H]2CCCN(C(=O)c3c(C)cccc3F)[C@H]2c2ccc(NC3CCCC3)cc2)cc1C(F)(F)F | – | inactive |
| NC(=O)c1cnc(N[C@@H]2CCCC[C@@H]2N)nc1Nc1cccc(-n2nccn2)c1 | 7.42 µM (active) | – |
| CN[C@@H](C)C(=O)N[C@H](C(=O)N1CCC[C@H]1C(=O)Nc1snnc1-c1ccccc1)C1CCCCC1 | – | inactive |
| COCc1c(-c2ccc(NC(=O)Nc3cc(C(F)(F)F)ccc3F)c(F)c2)c2c(N)ncnn2c1CN1CCOCC1 | 0.295 µM (active) | – |
| COc1ccc(-n2cnc3cc(C(=O)N4CCCCC4)ccc32)cc1 | – | inactive |
| O=C(NO)c1cnc(NC2(c3ccccc3)CC2)nc1 | 3.32 µM (active) | – |
| CCCCOC(=O)NS(=O)(=O)c1sc(CC(C)C)cc1-c1ccc(Cn2ccnc2)cc1 | – | inactive |
| CC(C)C(N)C(=O)OCC(CO)OCn1cnc2c(=O)[nH]c(N)nc21 (stereo not given) | – | inactive |
| OC(c1ccc(-c2ccc(CN3CCN(Cc4ccncc4)CC3)cc2)c(F)c1)(C(F)(F)F)C(F)(F)F | – | inactive |
| CN1C(=O)N[C@H](Cc2c[nH]c3c(Cl)cccc23)C1=O | – | inactive |
| COc1ncc(Nc2ncc([C@H](C)N3CCN(S(C)(=O)=O)CC3)cc2-c2nc(C)nc(N)n2)cc1F | 0.525 µM (active) | – |

From PubChem BioAssay
